The campaign covered roughly 2,200 compounds. About 1,300 (59%) were called active. How the calls were made is not given here. The set was probably picked from earlier hits. Not all results are given here. Results with a measured potency or affinity are listed apart.

The nature of the assay: human monocytic cell viability reduction – S. typhimurium screen hits, cytotoxicity control for Salmonella PhoP regulon inhibitors, dose response (AID 2253). To be noted: THP-1 viability, CellTiter-Glo luminescence, 72 h; series mostly up to 50 µM; viability: at the top concentration. Background: ATP-based viability assays read luminescence as a measure of living cells.
A word on the viability: it is a read-out of living cells in per cent, often relative to untreated cells. For `COc1ccc(NC(=O)CN2CCCCC2)c([N+](=O)[O-])c1`, the “viability” value is 88.2% (inactive).

As for `CCOc1ccc(N/C=C/C(=O)c2ccc(OC)cc2)c([N+](=O)[O-])c1`, the “viability” value was 88% (inactive).

For the molecule `CCCc1nnc(NC(=O)c2cn(CC)c3cc(N4CCN(C)CC4)c(F)cc3c2=O)s1`, the “viability” value was 98.7% (inactive).

For the molecule `Cc1nc(SCC(=O)NC(C)c2ccccc2)c2oc3ccccc3c2n1` (centres undefined), the “viability” value is 99.9% (inactive).

Consider `CCCn1c(SCC(=O)NCCc2ccccc2)nnc1-c1cccnc1`, for which the “viability” value is 102% (inactive).

`Cn1ccnc1C(O)c1ccc(OCc2ccccc2)cc1` (centres undefined): the “viability” value was 94.7% (inactive).

For `CCOC(=O)c1c(N)ssc1=S`, the “viability” value is 94.8% (inactive).

Take `O=S1(=O)CC(O)C(Nc2ccccc2Cl)C1` (centres undefined): the “viability” value was 94.2% (inactive).

Regarding `NC(=O)c1c(N)sc2c1CCCCC2`, the “viability” value is 110% (inactive).

In the case of `O=C(Nc1cnn(Cc2ccc(F)cc2)c1)c1cnccn1`, the “viability” value is 100% (inactive).

Consider `O=C(Nc1cnc2ccccc2c1)N1CCOCC1`, for which the “viability” value is 94.5% (inactive).

With `CC(C)(C)n1ncc2c(=O)n(CC(=O)Nc3ccc4c(c3)OCO4)cnc21`, the “viability” value was 83.4% (inactive).

As for `CC(C)n1cc(C(=O)N2CCCC(N3CCN(c4ccc(F)cc4)CC3)C2)cn1` (centres undefined), the “viability” value is 96.6% (inactive).

In the case of `O=[N+]([O-])c1ccc(N2CCN(CCOc3nonc3-c3ccccc3)CC2)c(Cl)c1`, the “viability” value is 97.4% (inactive).

Turning to `Cc1ccc(-n2nnnc2SCC(=O)Nc2ncc(Cc3ccccc3Cl)s2)cc1`, the “viability” value is 104% (inactive).

For `Cc1ccc(NS(=O)(=O)c2ccc(N3C(=O)CCC3=O)cc2)cc1`, the “viability” value was 81.5% (inactive).

Take `CCC(CC)C(=O)N1c2ccc(F)cc2CCC1C` (centres undefined): the “viability” value was 88.7% (inactive).

For the molecule `CCOC(=O)N1CCN(C(=O)c2cn(CC)c3cc(N4CCN(C)CC4)c(F)cc3c2=O)CC1`, the “viability” value is 95% (inactive).

In the case of `Nc1[nH]c(=O)ncc1F`, the “viability” value is 104% (inactive).

Consider `O=C(NCCc1cn2ccccc2n1)c1ccccc1F`, for which the “viability” value is 86.2% (inactive).

For `CC(C)CCn1c(SCC(=O)N2CC(=O)Nc3ccccc32)nc2scc(-c3cccs3)c2c1=O`, the “viability” value was 94.8% (inactive).

For the molecule `Cc1nnc(NC(=O)CSc2ncnc3scc(-c4ccccc4)c23)s1`, the “viability” value was 100% (inactive).

As for `COc1ccc(/C=N/NC(=O)CC(=O)NCc2cccnc2)cc1`, the “viability” value is 90.9% (inactive).

Take `COC(=O)c1ccc(NC(=S)Nc2ccc3ccccc3c2)cc1`: the “viability” value was 82.9% (inactive).

Regarding `COC(=O)c1ccccc1Oc1cnc2ccccc2n1`, the “viability” value was 95.5% (inactive).

Regarding `CC(=O)N1CCN(c2cc3c(cc2F)c(=O)c(C(=O)O)cn3C2CC2)CC1`, the “viability” value was 103% (inactive).

Consider `Cn1c(CO)cnc1SCc1ccc([N+](=O)[O-])cc1`, for which the “viability” value is 90.9% (inactive).

Consider `CC(=O)c1sc(NC(=O)COc2ccc([N+](=O)[O-])cc2)nc1C`, for which the “viability” value is 92.2% (inactive).

In the case of `CCOC(=O)CC(=O)CSc1nc2c(c(C)c1C#N)CCC2`, the “viability” value was 92.9% (inactive).

On to `Cc1cc2c(c(=O)n1C)C(Cc1ccccc1)C(C#N)=C(N)O2` (centres undefined), for which the “viability” value was 96.5% (inactive).

Take `O=C1Nc2ccccc2C(O)(C(=O)N2CCCCC2)N1c1ccccc1` (centres undefined): the “viability” value is 81.5% (inactive).

Take `O=C1CC(c2ccccc2)n2ncnc2N1` (centres undefined): the “viability” value is 92.4% (inactive).

Consider `NC1CCN(c2c(F)cc3c(=O)c(C(=O)O)cn(C4CC4)c3c2Cl)C1` (centres undefined), for which the “viability” value is 93.8% (inactive).

On to `Cc1ccc(CCNC(=O)C2CCCN(S(=O)(=O)c3c(C)noc3C)C2)cc1` (centres undefined), for which the “viability” value was 94.9% (inactive).

For `Cc1ccc(CCNC(=O)C2CCN(S(=O)(=O)N3CCCC3)CC2)cc1`, the “viability” value is 91.8% (inactive).

As to `O=C(CSc1nccc(=O)[nH]1)N1c2ccccc2CCc2ccccc21`, the “viability” value is 96.8% (inactive).

For `CCN(CCO)Cc1csc2ccccc12`, the “viability” value was 108% (inactive).

In the case of `Cc1cc(C(=O)N/N=C/C=C/c2ccc3c(c2)OCO3)n[nH]1`, the “viability” value was 92.8% (inactive).

Consider `O=C(N/N=C/c1cccn1-c1ccc([N+](=O)[O-])cc1)C(O)c1ccccc1` (centres undefined), for which the “viability” value is 102% (inactive).

For the molecule `Cc1nc2ccccn2c1C(=O)N/N=C/c1ccccc1[N+](=O)[O-]`, the “viability” value is 91.7% (inactive).

Consider `Cc1cc(C(=O)N/N=C/c2cccc([N+](=O)[O-])c2O)n[nH]1`, for which the “viability” value was 108% (inactive).

For `CC1(C)CC2CC(C)(CN2C(=O)COC(=O)c2n[nH]c(=O)c3ccccc23)C1` (centres undefined), the “viability” value was 83.8% (inactive).

Regarding `CCOC(=O)c1sc2nccc(N(C)C)c2c1N=CNOCc1c(F)cccc1Cl`, the “viability” value was 88.5% (inactive).

Consider `O=C(Cn1cnc2ccccc2c1=O)NCc1ccco1`, for which the “viability” value is 102% (inactive).

With `O=C(CCCNS(=O)(=O)c1ccccc1)NCc1ccco1`, the “viability” value is 101% (inactive).

For `O=C1CSC(=S)N1c1ccc(F)cc1`, the “viability” value is 89.2% (inactive).

Regarding `COc1ccc(OC)c(C(=O)C2COC(=O)C2)c1` (centres undefined), the “viability” value was 89.6% (inactive).

As for `Cc1cc2ncn(CC(O)COc3cccc(C(=O)O)c3)c2cc1C` (centres undefined), the “viability” value was 101% (inactive).

For `COc1ccc(C2C(C(=O)c3cccs3)=C(O)C(=O)N2c2nnc(C)s2)cc1OC` (centres undefined), the “viability” value was 103% (inactive).

On to `Brc1ccc(OCCn2ccnc2)cc1`, for which the “viability” value is 82.7% (inactive).

With `Clc1ccccc1OCCn1ccnc1`, the “viability” value is 98.8% (inactive).

On to `COc1ccc2c(c1)cc1n2CCN2CCCN=C12`, for which the “viability” value was 87.6% (inactive).

For the molecule `CCn1cc(C(=O)NCc2ccncc2)c(=O)c2cc(F)c(N3CCN(C(=O)c4ccco4)CC3)cc21`, the “viability” value is 91.7% (inactive).

Consider `O=C(CCCOc1ccccc1)N1CCCc2ccccc21`, for which the “viability” value was 84.2% (inactive).

For `O=C1CC(N2CCN(Cc3ccccc3)CC2)C(=O)N1c1ccccc1` (centres undefined), the “viability” value is 84.8% (inactive).

Regarding `C(=N\N1CCN(Cc2ccccc2)CC1)/c1cccnc1`, the “viability” value was 83.5% (inactive).

`CC(C)(C)c1ccc(-c2n[nH]c(=S)n2/N=C/c2ccncc2)cc1`: the “viability” value is 94.9% (inactive).

Consider `O=C(CCN1CCc2ccccc2C1)Nc1ccccc1F`, for which the “viability” value was 93% [at 25 µM] (inactive).

With `CCn1nnc(-c2ccccc2NC(=O)c2ccc(-n3cnnn3)cc2)n1`, the “viability” value was 106% (inactive).

With `N#Cc1nc(-c2cccs2)oc1NCCCN1CCOCC1`, the “viability” value is 104% (inactive).

For the molecule `CCOc1ccc(/C(O)=C2\C(=O)C(=O)N(CCN(C)C)C2c2cccc(OC)c2OC)cc1Cl` (centres undefined), the “viability” value is 91.8% (inactive).

On to `O=C(CCn1nnc(-c2cccs2)n1)NCc1ccccc1Cl`, for which the “viability” value is 92.5% (inactive).

As for `COc1ccc(C(=O)COc2nc(C)cc(C)c2C#N)cc1`, the “viability” value is 87.9% (inactive).

Take `CCc1nc2cc(Cl)c(Cl)cc2[nH]1`: the “viability” value was 94.8% (inactive).

`CC(=O)Nc1c(O)nc(SCC(=O)N2CCN(c3ccc(F)cc3)CC2)[nH]c1=O`: the “viability” value was 83.5% (inactive).

Regarding `O=C(NCCCN1CCCC1=O)c1ccc(Cl)c(NS(=O)(=O)c2ccc(F)cc2)c1`, the “viability” value was 104% (inactive).

With `CC(C)(C)NC(=O)CSc1nnc(-c2ccncc2)o1`, the “viability” value is 94.5% (inactive).

Turning to `CC(=O)NCCOc1c(C)cc(S(N)(=O)=O)cc1C`, the “viability” value was 98.2% (inactive).

Consider `Cn1cccc1CC(=O)N/N=C/C(Cl)=C/c1ccccc1`, for which the “viability” value was 81.8% (inactive).

As for `CC1(C)CC(=O)c2c(nc3ccccc3c2N)C1`, the “viability” value is 83.7% (inactive).

As to `Cc1cc(C(=O)N2CCN(C/C=C/c3ccccc3)CC2)no1`, the “viability” value was 97.7% (inactive).

With `CC(CCc1ccccc1)NC(=O)c1ccccc1` (centres undefined), the “viability” value is 92.6% (inactive).

In the case of `COCc1cc(C)nc(N2CCc3ccccc32)c1C#N`, the “viability” value is 96% (inactive).

As to `COc1ccc(-c2cnn3c(N)c(S(=O)(=O)C(C)(C)C)cnc23)cc1`, the “viability” value is 82.9% (inactive).

For the origin of these results see PubChem BioAssay AID2253 (Southern Research Specialized Biocontainment Screening …, 2010).
